# Lassa entry inh – Lassa virus entry inhibition. AID 540256. Potency, µM (titrated, usually from 37.9 µM), most hits filed as inhibitors. actives 1.2% (n = 300,000). Lassa virus pseudotype entry inhibition, cell reporter; calls by dose curve; tested in HEK293 cells; also: nearly all actives have a fitted effect of over 50% in size
# Marburg entry inh – inhibitors of Marburg virus binding or cell entry; Marburg virus pseudotyped entry inhibition, cell reporter; Potency, µM (series often up to 37.8 µM), most hits filed as inhibitors; actives 1.8% (n = 300,000); AID 540276; calls by dose curve; tested in HEK293 cells
# VACV mCherry inh – inhibitors of vaccinia virus infection (mCherry reporter signal) | AID 720579 | Potency, µM (series often up to 36.5 µM), hits mostly inhibitors | actives 0.63% (n = 310,000) | Vaccinia virus mCherry reporter infection, fluorescence; calls by dose curve; tested in A549 cells; also: nearly all actives have a fitted effect of over 35% in size
# HCV inhibitor – blocks hepatitis C virus. Potency, µM (series often up to 41.8 µM), usual class: inhibitors. Huh7.5.1 HCVcc-Cre infection, luciferase reporter, 44 h. AID 651820. actives 3.4% (n = 340,000); active = well fitted inhibition curve with a large enough effect; inconclusive = small, poorly fitted or top-dose-only effect, or another doubt; inactive = no such curve, though single readings can be large or run the other way
#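 Antiviral activity was scored by luciferase reporter output from cells infected with HCVcc-Cre (~0.5 moi) in presence of compound, 44 h infection period, cells seeded 1,000/well 4 h prior.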
# Vaccinia Venus – vaccinia inhibition (Venus reporter). Vaccinia virus Venus reporter expression, fluorescence. Potency, µM (titrated, usually from 36.5 µM), actives largely listed as inhibitors. actives 0.46% (n = 330,000). AID 720580; calls by dose curve; tested in A549 cells; also: nearly all actives have a fitted effect of over 30% in size
# Hits are given with their value; i = inactive; ? = inconclusive; nt = no result given; ! = not confirmed by another sample; [ ] = remark or other dose. Shown are actives, neighbours in structure and some others; about 4.6% of the full set was active somewhere.
SMILES,Lassa entry inh,Marburg entry inh,VACV mCherry inh,HCV inhibitor,Vaccinia Venus
Cc1cccc(C(=O)Nc2cc3c(cc2N2CCCCC2)n(C)c(=O)c(=O)n3C)c1,i,i,i,nt,i
OCC1OC(n2ccc3c(NO)ncnc32)C(O)C1O (centres undefined),?,0.32µM,?,?,1.1µM
COc1ccc(-c2n(Cc3ccccc3)c3ccccc3[n+]2Cc2ccccc2)cc1,8.2µM,5.8µM,nt,?,nt
O=C(NCCc1ccccc1)C(=O)NCC1CCCN1S(=O)(=O)c1ccccc1 (centres undefined),?,11.2µM,?,?,?
COc1ccc(OC)c(C(c2nnnn2C2CCCC2)N2CCN(c3ccccc3)CC2)c1 (centres undefined),?,10µM,nt,i,i
Cc1cnc(NC(=O)c2cc3ccccc3o2)s1,i,13µM,i,i,i
COc1ccc(N(CC(=O)Nc2ccc(S(=O)(=O)N3CCOCC3)cc2)S(=O)(=O)c2ccccc2)cc1,?,?,nt,4µM,i
CCOc1cc(C2CC(=O)Nc3c2c(=O)nc(SCc2cccc(Cl)c2)n3C)ccc1O (centres undefined),i,i,i,nt,i
Cc1cccc(N2CCN(S(=O)(=O)c3cc(-c4cc(C)no4)ccc3C)CC2C)c1 (centres undefined),nt,nt,nt,4µM,nt
Cc1c(C#N)c2ccccc2n1CC(=O)NCc1ccccc1,i,i,nt,i,i
C=CCc1c(C)nc(SC)nc1Nc1ccc(C)cc1,?,?,i,10µM,i
COC(=O)N1C(=O)[C@](Cc2ccccc2)(c2ccccc2)N1C(=O)OC,nt,nt,12.6µM,i,10µM
COc1ccc(-c2cc(C)no2)cc1S(=O)(=O)N1CCCCC1,nt,nt,nt,i,nt
CCOC(=O)c1c(NC(=O)c2ccc(S(=O)(=O)N(C)C3CCCCC3)cc2)sc2c1CCN(C(C)C)C2,?,nt,i,nt,i
COc1ccc(NC(=O)c2nc(SCc3ccccc3F)ncc2Cl)cc1,i,i,i,nt,i
O=C(NC(Cc1cccc(F)c1)C(=O)O)C1CCCCC1 (centres undefined),nt,nt,i,2.82µM,i
Cn1cccc1C(=O)Nc1nc(-c2ccccn2)cs1,?,?,nt,14.1µM,nt
CCc1c(C(=O)c2ccc(Cl)cc2)oc2c(C)c3oc(=O)cc(C)c3cc12,i,i,nt,i,i
CCOC(=O)Cn1c(=O)n(C2CCCCC2)c2nc(-c3cccc(C)c3)nc(C(N)=O)c21,i,nt,i,nt,i
CCCC(C(=O)NC1CCCC1)N(C(=O)Cn1nnc(-c2ccc(C)o2)n1)c1ccccc1F (centres undefined),i,?,i,i,i
O=C(O)c1ccc(N/N=C/c2ccc(-c3ccc(Br)cc3)o2)cc1,?,?,11µM,i,?
N#Cc1c[nH]n2c(NC3CCCC3)c(-c3ccc(Br)cc3)nc12,i,?,i,nt,i
COc1nc(-c2ccncc2)nc2ccccc12,i,i,i,?,i
Cc1cccc2c(C(O)c3c[nH]c4c(C)cccc34)c[nH]c12,nt,nt,i,nt,i
Cc1ccc(NC(=O)OC(C)N2CCCCC2)cc1NC(=O)OC(C)N1CCCCC1 (centres undefined),?,5.01µM,i,25.1µM,i
SMILES,Lassa entry inh,Marburg entry inh,VACV mCherry inh,HCV inhibitor,Vaccinia Venus
O=C(Nc1ccc(-c2nc3ccccc3s2)cc1)C1=COCCO1,2µM,0.794µM,i,i,i
O[C@]1(c2ccc(F)cc2)CCNC1,nt,i,nt,nt,nt
Cc1ccc(C)c(NC(=O)CN(C)C(=O)c2ccc3[nH]c4c(c3c2)CC(C)CC4)c1 (centres undefined),0.56µM,i,?,i,?
COc1ccc(N(C(=O)Cc2cccs2)C(C(=O)NC2CCCC2)c2ccncc2)cc1 (centres undefined),nt,i,i,i,i
C[n+]1ccnc2cc(Cl)ccc21,nt,nt,11µM,nt,2.2µM
CCc1ccc(C2CC(c3ccc(C)cc3)Nc3nc(N)nn32)cc1 (centres undefined),i,i,100µM,i,32µM
Cn1nc(C(=O)Nc2ccccc2N2CCCC2)c2ccccc2c1=O,nt,nt,nt,11µM,nt
CCCC[C@@H]1C=C(C(=O)O)[C@H](c2ccc(CC)cc2)N1S(=O)(=O)c1ccc(C)cc1,nt,nt,i,0.56µM,i
Cc1ccc(Nc2nc(-c3ccc(O)c(O)c3)cs2)nc1,i,?,?,?,i
C#CCN(Cc1ccccc1)S(=O)(=O)C=C,nt,nt,?,i,1.6µM!
COc1cccc(CC(=O)Nc2c(C(=O)N3CCN(c4ccccc4F)CC3)oc3ccccc23)c1,i,i,i,nt,i
Cc1nc(N2CCN(Cc3ccc4c(c3)OCO4)CC2)c2oc3ccccc3c2n1,i,?,i,i,i
Cc1c(N2CCCC2)cc2c(c1NC(=O)c1ccccc1Cl)C(C)(C)CC2(C)C,nt,nt,i,25µM,i
CCOc1ccccc1NC(=O)Nc1cccc(S(N)(=O)=O)c1,?,i,i,32µM,i
COc1ccc(NC(=O)c2ccc3c(=O)n4c(nc3c2)CCCCC4)cc1,?,i,i,?,i
O=[N+]([O-])c1ccccc1/C=N/Nc1nc(N2CCCC2)nc(N2CCCC2)n1,i,?,i,i,i
Cc1ccc(O)c(C(=O)c2cnc3c(c2)COc2ccccc2-3)c1,i,i,i,10µM,i
Cc1ccc(C(=O)Nc2ncc(C)s2)o1,?,i,nt,i,nt
Cc1ccc(-c2nc3cnccn3c2Nc2ccc(C(C)C)cc2)o1,nt,nt,i,nt,i
CCOC(=O)c1cccc(NC(=O)c2cc3c(=O)n(Cc4ccccc4)ccc3nc2C)c1,i,nt,i,nt,i
CCOCCCNC(=O)Cn1nc(CC)n2c(cc3c(OC)cccc32)c1=O,nt,i,i,nt,i
CN1CCN(C(c2ccc(F)cc2)c2ccc3cccnc3c2O)CC1 (centres undefined),nt,nt,nt,i,nt
CCCc1cc(C(=O)Nc2ccc(C(=O)c3ccccc3)cc2)n(C)n1,nt,nt,nt,16µM,nt
CC[C@H](CO)Oc1cc(NCc2ccc(Cl)c(Cl)c2)c2ncn(C(C)C)c2c1,nt,nt,i,11µM,i
CCc1cc(C(=O)NCC(c2ccco2)N2CCCCC2)sc1C (centres undefined),nt,nt,nt,i,nt
SMILES,Lassa entry inh,Marburg entry inh,VACV mCherry inh,HCV inhibitor,Vaccinia Venus
CCN(CC)S(=O)(=O)c1cccc(C(=O)N/N=C/c2cc(OC)c(O)c(OC)c2)c1,i,i,i,i,i
COc1ccc(N2CCN(CCCNC(=O)CN3CCN(Cc4ccccc4C)C3=O)CC2)cc1,i,i,i[1.46 µM],11µM,i
C=CCNC(=S)N/N=C/c1ccc(C(C)(C)C)cc1,?,?,i,?,i
CC(=O)Nc1ccccc1OCc1cc(=O)n2c(C)csc2n1,i,i,i,nt,i
Cc1c(CCOC(=O)c2cc([N+](=O)[O-])cc([N+](=O)[O-])c2)sc[n+]1CC(=O)c1ccc(Br)cc1,i,?,i,10µM,i
O=C(C1CCCN(S(=O)(=O)c2ccccc2)C1)N1CCN(c2ccccc2)CC1 (centres undefined),i,i,i,?,i
CCCn1c(NC(=O)c2ccc(Cl)c(S(=O)(=O)N3CCCC3)c2)nc2ccccc21,?,?,11µM,2.5µM,25µM
Cc1ccc(-n2nc(C)c3c(C(=O)Nc4ccc(C)cc4Cl)cc(C)nc32)cc1,i,nt,i,nt,i

# Screens as filed in PubChem BioAssay.
